Activity calls are given as the source filed them.
Columns and labels:
[1] = optical density shifts of acrAB sulA E. coli – strain DRC41, OD650, 48 h, E. coli filamentation inducer project, primary screen (AID 1152); conditions: higher = more signal, called active from +8 up or from −8 down;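 note: E. coli MC1000 strain DRC41 lacking acrAB efflux pump and sulA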
[2] = probe aLefty1 binding on compound microarray – biochemical, small-molecule microarray, 635/667 nm fluorescence, primary screen (AID 1153); conditions: higher = more signal;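 note: score merges spot fluorescence with signal-to-noise ratio from the scanned slide images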
[3] = plasmodial surface anion channel blockers, osmotic lysis – cell-based, P. falciparum Indochina, OD700, 1 h, primary screen (AID 1154); conditions: P. falciparum Indochina infected RBC osmotic lysis, higher = more signal, called active from +8 up or from −8 down
[4] = plasmodial surface anion channel blockers, osmotic lysis – cell-based, P. falciparum Indochina, OD700, 2 h, primary screen (AID 1155);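 note: lysis reports solute entry through the parasite surface anion channel PSAC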; conditions: P. falciparum Indochina infected erythrocytes, higher = more signal, called active from +8 up or from −8 down
[5] = changes in parasitized red cell lysis, either direction – P. falciparum Indochina, OD700, 3 h, PSAC antagonist project, primary screen (AID 1156); conditions: P. falciparum-infected erythrocytes, osmotic lysis, higher = more signal, called active from +8 up or from −8 down
[6] = plasmodial surface anion channel blockers, osmotic lysis – cell-based, P. falciparum Indochina, OD700, 18 h, primary screen (AID 1157); conditions: P. falciparum Indochina infected erythrocytes, osmotic lysis OD700, 18 h; higher = more signal, called active from +8 up or from −8 down
[7] = S6 kinase pathway phospho-S6 level changes – cell-based, A549, cytoblot, luminescence, serum-stimulated, primary screen (AID 1158); conditions: 5 h, higher = more signal;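 note: serum-stimulated A549 lung adenocarcinoma cells; signal is phosphorylated S6 detected by cytoblot immunostaining with HRP secondary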
[8] = target: NADPH oxidase 2 (Homo sapiens) (UniProt P04839); test: compounds shifting NOX2 Amplex Red fluorescence – cell-based, HEK293-NOX2, PMA-stimulated, NOX inhibitor project, primary screen (AID 1159); conditions: 45 min, higher = more signal, called active from +8 up or from −8 down; note: test concentration not given here
[9] = target: NADPH oxidase 4 (Homo sapiens) (UniProt Q9NPH5); test: compounds shifting NOX4 Amplex Red fluorescence – cell-based, HEK293-NOX4, tetracycline-induced, NOX inhibitor project, primary screen (AID 1160); conditions: HEK293-NOX4, Amplex Red H2O2 fluorescence, 45 min; higher = more signal, called active from +8 up or from −8 down
[10] = target: NADPH oxidase 5 (Homo sapiens) (UniProt Q96PH1); test: compounds shifting NOX5 Amplex Red fluorescence – cell-based, HEK293-NOX5, NOX inhibitor project, primary screen (AID 1161); conditions: HEK293-NOX5, ionomycin, 45 min, higher = more signal
[11] = compound effects on lung adenocarcinoma cell viability – A549, calcein-AM fluorescence, 48 h, basal, profiling panel (AID 1162); conditions: higher = more signal; note: test concentration not given here
[12] = compound effects on differentiated 3T3-L1 adipocyte viability – cell-based, 3T3-L1 adipocytes, calcein-AM fluorescence, 48 h, basal, profiling panel (AID 1163); conditions: 3T3-L1 adipocytes viability, higher = more signal; note: test concentration not given here
[13] = compound effects on hepatocellular carcinoma cell viability – HepG2, calcein-AM fluorescence, 48 h, basal, profiling panel (AID 1164); conditions: higher = more signal; note: test concentration not given here
[14] = compound effects on multiple myeloma cell viability – MM1S, calcein-AM fluorescence, 48 h, basal, profiling panel (AID 1165); conditions: higher = more signal; note: test concentration not given here
[15] = calcein-AM signal in unstimulated myeloma cells – cell-based, calcein-AM fluorescence, 48 h, PK04 Diversity Set, profiling panel (AID 1166); conditions: RPMI8226 myeloma viability, higher = more signal;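 note: cells grown under basal conditions without added stimulus; test concentration not given here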
[16] = JC-1 mitochondrial signal, unstimulated HepG2 cells – cell-based, JC-1 fluorescence, 24 h, 100 nL compound, profiling panel (AID 1167); conditions: HepG2 mitochondrial potential, higher = more signal; note: test concentration not given here
[17] = JC-1 mitochondrial signal, unstimulated adipocytes – cell-based, JC-1 fluorescence, 3T3-L1 adipocytes, 24 h, 100 nL compound, profiling panel (AID 1168); conditions: JC-1 mitochondrial fluorescence, higher = more signal, called active from +8 up or from −8 down; note: test concentration not given here
[18] = JC-1 mitochondrial signal, unstimulated myeloma cells – cell-based, JC-1 fluorescence, RPMI8226, 24 h, 100 nL compound, profiling panel (AID 1169); conditions: JC-1 mitochondrial potential fluorescence, higher = more signal; note: test concentration not given here
[19] = JC-1 mitochondrial signal, unstimulated MM1S myeloma – cell-based, JC-1 fluorescence, 24 h, 100 nL compound, profiling panel (AID 1170); conditions: MM1S mitochondrial potential, higher = more signal; note: test concentration not given here
[20] = resazurin metabolic signal in A549 cells – cell-based, resazurin fluorescence, 24 h, PK04 Diversity Set, profiling panel (AID 1171); conditions: A549 viability, higher = more signal, called active from +8 up or from −8 down; note: test concentration not given here

Chain of NADPH oxidase 4 (Homo sapiens) (Q9NPH5 whole entry, looked up): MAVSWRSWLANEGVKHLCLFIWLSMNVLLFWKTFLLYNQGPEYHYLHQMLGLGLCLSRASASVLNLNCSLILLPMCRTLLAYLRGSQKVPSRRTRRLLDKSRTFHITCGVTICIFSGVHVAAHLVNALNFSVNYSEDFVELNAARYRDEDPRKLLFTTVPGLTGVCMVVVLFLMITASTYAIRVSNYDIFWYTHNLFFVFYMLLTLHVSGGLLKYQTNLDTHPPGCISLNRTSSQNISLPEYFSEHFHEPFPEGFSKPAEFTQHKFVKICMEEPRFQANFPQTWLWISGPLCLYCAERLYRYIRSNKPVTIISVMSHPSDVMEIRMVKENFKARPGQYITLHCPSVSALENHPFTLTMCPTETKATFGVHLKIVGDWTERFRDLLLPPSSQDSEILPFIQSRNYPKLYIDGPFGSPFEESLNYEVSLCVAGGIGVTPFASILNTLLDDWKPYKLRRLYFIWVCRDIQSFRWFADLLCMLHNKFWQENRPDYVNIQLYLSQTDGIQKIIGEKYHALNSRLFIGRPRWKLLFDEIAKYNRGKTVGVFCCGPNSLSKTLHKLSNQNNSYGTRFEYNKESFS
Chain of NADPH oxidase 5 (Homo sapiens) (Q96PH1 whole entry, looked up): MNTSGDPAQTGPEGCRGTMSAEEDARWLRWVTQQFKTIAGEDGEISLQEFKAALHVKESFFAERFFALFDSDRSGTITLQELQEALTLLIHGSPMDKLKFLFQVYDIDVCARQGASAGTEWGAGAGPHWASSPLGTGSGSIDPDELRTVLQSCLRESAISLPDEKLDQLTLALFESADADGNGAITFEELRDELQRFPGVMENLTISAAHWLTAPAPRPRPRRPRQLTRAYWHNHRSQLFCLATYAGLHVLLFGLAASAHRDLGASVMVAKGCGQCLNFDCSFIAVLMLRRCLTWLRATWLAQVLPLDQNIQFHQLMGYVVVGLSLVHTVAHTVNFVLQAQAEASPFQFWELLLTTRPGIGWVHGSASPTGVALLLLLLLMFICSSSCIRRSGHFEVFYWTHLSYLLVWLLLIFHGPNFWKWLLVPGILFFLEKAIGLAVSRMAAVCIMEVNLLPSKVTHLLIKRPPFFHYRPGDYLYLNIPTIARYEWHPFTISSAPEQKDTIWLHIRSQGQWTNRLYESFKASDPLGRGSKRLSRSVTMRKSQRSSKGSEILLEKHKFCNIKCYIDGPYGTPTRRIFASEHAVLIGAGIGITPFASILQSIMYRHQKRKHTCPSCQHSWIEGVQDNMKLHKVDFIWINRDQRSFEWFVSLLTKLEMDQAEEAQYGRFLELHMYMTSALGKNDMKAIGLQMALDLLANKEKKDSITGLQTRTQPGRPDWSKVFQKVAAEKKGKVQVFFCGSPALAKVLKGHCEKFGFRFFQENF
Chain of NADPH oxidase 2 (Homo sapiens) (P04839 whole entry, looked up): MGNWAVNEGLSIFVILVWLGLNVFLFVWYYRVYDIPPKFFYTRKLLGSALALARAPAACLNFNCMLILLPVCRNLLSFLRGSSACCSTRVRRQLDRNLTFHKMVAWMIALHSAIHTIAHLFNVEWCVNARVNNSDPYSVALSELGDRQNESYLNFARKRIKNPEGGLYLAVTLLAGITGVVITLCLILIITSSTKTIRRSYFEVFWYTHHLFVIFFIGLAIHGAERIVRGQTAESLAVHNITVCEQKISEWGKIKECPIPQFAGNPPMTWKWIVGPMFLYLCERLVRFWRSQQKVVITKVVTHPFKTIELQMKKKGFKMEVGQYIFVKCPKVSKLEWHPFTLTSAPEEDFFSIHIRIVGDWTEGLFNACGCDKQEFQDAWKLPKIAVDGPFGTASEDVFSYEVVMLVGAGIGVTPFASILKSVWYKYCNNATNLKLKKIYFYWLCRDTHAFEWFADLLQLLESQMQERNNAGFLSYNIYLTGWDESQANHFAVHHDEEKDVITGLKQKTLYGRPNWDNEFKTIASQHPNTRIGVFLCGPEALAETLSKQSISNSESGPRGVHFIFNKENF

Compound	z-score [1]	composite z-score [2]	z-score [3]	z-score [4]	z-score [5]	z-score [6]	z-score [7]	z-score [8]	z-score [9]	z-score [10]	z-score [11]	z-score [12]	z-score [13]	z-score [14]	z-score [15]	z-score [16]	z-score [17]	z-score [18]	z-score [19]	z-score [20]
CCCCC=C[C@@H](NC(=O)CCc1ccccc1)c1ccccc1	-2.27 (inactive)	0.396	1.36 (inactive)	0.592 (inactive)	-0.985 (inactive)	1.28 (inactive)	-0.0113	-0.753 (inactive)	-0.487 (inactive)	0.736	-2.48	-0.346	-3.43	-3.31	-4.71	-3.88	-0.775 (inactive)	-0.85	-1.74	-1.3 (inactive)
COC(=O)[C@@]1(Cc2ccc(OC)cc2)[C@H]2c3cc(C(=O)N(C)C)n(Cc4cc(F)c(F)c(F)c4)c3C[C@H]2CN1C(=O)c1ccccc1	-1.69 (inactive)	0.946	3.64 (inactive)	0.0174 (inactive)	1.3 (inactive)	-1.37 (inactive)	0.968	-2.92 (inactive)	-1.41 (inactive)	-2.54	-1.81	0.745	-0.909	-1.59	-2.93	3.22	-0.149 (inactive)	-0.863	-0.971	-1.48 (inactive)
COC(=O)C(CC#Cc1ccc2c(c1)[C@]1(C(=O)N2)[C@H](c2ccc(O)cc2)N2[C@H](c3ccccc3)[C@H](c3ccccc3)OC(=O)[C@H]2[C@@H]1C(=O)O)C(=O)OC	-1.42 (inactive)	0.0315	0.489 (inactive)	-0.18 (inactive)	-0.258 (inactive)	-0.367 (inactive)	-0.351	1.42 (inactive)	0.0467 (inactive)	1.29	0.391	-0.987	0.0171	0.226	-0.892	-0.141	-0.687 (inactive)	0.491	0.412	-0.279 (inactive)
C[N+](C)(C)CCCC[C@@H]1NC(=O)[C@@H]2C[C@H](C(=O)NCCCCCNC(=O)CS)[C@H](c3cccc(OCCO)c3)N2C1=O	0.724 (inactive)	-0.0061	3.64 (inactive)	0.813 (inactive)	-1.78 (inactive)	0.718 (inactive)	0.596	1.54 (inactive)	0.433 (inactive)	0.711	0.884	-0.0052	0.289	-0.0724	-1.31	1.8	-0.364 (inactive)	0.245	-0.243	0.764 (inactive)
COC(=O)[C@]1(Cc2ccccc2CN=[N+]=[N-])N=C(c2ccc(OCCCO)cc2)O[C@@H]1c1ccccc1CN=[N+]=[N-]	1.23 (inactive)	0.0962	30.8 (active)	24.1 (active)	1.88 (inactive)	5.85 (inactive)	0.196	-2.35 (inactive)	-0.0356 (inactive)	-1.79	-3.46	0.766	-4.79	-3.67	-4.08	0.344	0.24 (inactive)	-1.07	-2.47	-3.05 (inactive)
C[N+](C)(C)CCCCCCNC(=O)[C@@H]1C[C@@H]2C(=O)NCC(=O)N2[C@@H]1c1ccc(O)cc1	0.109 (inactive)	0.0984	0.451 (inactive)	-0.196 (inactive)	-1.53 (inactive)	-0.238 (inactive)	-0.727	0.823 (inactive)	0.899 (inactive)	-0.757	-0.261	-0.166	0.517	-0.0232	0.0324	-1.58	0.251 (inactive)	-0.0725	-0.534	0.28 (inactive)
COCCCNC(=O)[C@@]1(Cc2ccccc2I)c2ccccc2C(=O)N(Cc2ccccc2Cl)[C@H]1c1ccc(CO)cc1	0.437 (inactive)	-0.0346	5.51 (inactive)	0.303 (inactive)	0.65 (inactive)	0.13 (inactive)	0.984	0.374 (inactive)	-0.881 (inactive)	-2.14	-0.119	0.39	0.9	-0.36	-0.503	1.29	0.781 (inactive)	-0.778	0.148	2.16 (inactive)
CCCC=C(CCC)[C@@H](NC(=O)Cc1ccccc1)c1ccc(C(=O)OC)cc1	-1.45 (inactive)	1.47	1.19 (inactive)	0.194 (inactive)	-0.0448 (inactive)	0.25 (inactive)	-0.504	-0.458 (inactive)	0.261 (inactive)	1.89	-0.988	-0.735	-0.512	-2.42	-0.513	-1.59	-1.7 (inactive)	-0.566	-2.09	-0.712 (inactive)
C[N+](C)(C)CCCCNC(=O)[C@H]1C[C@H]2C(=O)NCC(=O)N2[C@H]1c1ccc(O)cc1	0.77 (inactive)	0.242	0.367 (inactive)	0.0681 (inactive)	-0.393 (inactive)	0.0564 (inactive)	-0.0248	-1.51 (inactive)	-0.769 (inactive)	0.226	-0.143	-0.811	0.658	0.519	0.124	0.227	-0.12 (inactive)	-0.797	-0.988	-1.02 (inactive)
O=C1c2ccccc2[C@](Cc2ccccc2I)(C(=O)NC2CC2)[C@H](c2ccc(CO)cc2)N1Cc1ccccc1Cl	-1.03 (inactive)	0.44	8.39 (active)	0.825 (inactive)	2.82 (inactive)	0.966 (inactive)	-0.283	0.717 (inactive)	0.466 (inactive)	0.739	-0.138	-0.103	-0.0887	-1.39	-0.715	0.833	-0.469 (inactive)	-0.332	-0.664	0.623 (inactive)
COCCOC(=O)N1C(=O)[C@@]2(c3cc(C#CCCO)ccc31)[C@H](C(=O)NC[C@H](O)c1ccccc1)[C@H]1C(=O)O[C@H](c3ccccc3)[C@H](c3ccccc3)N1[C@@H]2c1ccccc1OCCO	-0.0118 (inactive)	0.213	2.52 (inactive)	0.963 (inactive)	-0.654 (inactive)	0.705 (inactive)	-0.18	1.54 (inactive)	0.992 (inactive)	1.17	1.27	0.904	1.21	-1.96	-3.05	-1.36	0.833 (inactive)	-0.844	-0.424	0.715 (inactive)
COc1cc2c(cc1OC)CN(C(=O)[C@@H]1[C@H]3C(=O)O[C@H](c4ccccc4)[C@H](c4ccccc4)N3[C@H](c3ccc(OCCO)cc3)[C@@]13C(=O)Nc1ccc(C#CCCO)cc13)CC2	2.02 (inactive)	0.273	2.85 (inactive)	0.0851 (inactive)	0.464 (inactive)	-1.1 (inactive)	1.71	-0.303 (inactive)	-0.458 (inactive)	-4.23	-0.433	1.06	-0.857	-0.369	-0.987	-1.56	1 (inactive)	-0.862	-1.04	0.519 (inactive)
O=C1O[C@H](c2ccccc2)[C@H](c2ccccc2)N2[C@H]1[C@@H](C(=O)N1CCN(c3ncccn3)CC1)[C@]1(C(=O)Nc3ccc(C#CCCO)cc31)[C@H]2c1ccc(OCCO)cc1	-0.0115 (inactive)	0.473	4.32 (inactive)	1.18 (inactive)	0.588 (inactive)	0.585 (inactive)	0.034	1.11 (inactive)	0.57 (inactive)	0.951	-0.696	0.404	-0.53	-1.04	-0.284	-0.838	0.717 (inactive)	-0.883	-0.386	0.978 (inactive)
COc1ccc(C#Cc2ccc3c(c2)[C@]2(C(=O)N3)[C@H](C(N)=O)[C@H]3C(=O)O[C@H](c4ccccc4)[C@H](c4ccccc4)N3[C@@H]2c2ccc(O)cc2)cc1	-0.203 (inactive)	-0.131	3.46 (inactive)	1.63 (inactive)	0.0128 (inactive)	1.23 (inactive)	0.0535	0.945 (inactive)	0.346 (inactive)	-1.04	-0.765	0.13	-4.5	-3.29	-4.56	-3.11	0.283 (inactive)	-1.1	-2.28	-1.05 (inactive)
O=C1NC(=O)C2C1C=CC(C(O)c1ccc3c(c1)OCO3)N2Nc1ccc(Cl)cc1Cl (stereo not given)	-3.85 (inactive)	0.0861	7.58 (inactive)	1.84 (inactive)	-0.254 (inactive)	1.56 (inactive)	-0.593	-0.0436 (inactive)	-5.24 (inactive)	-3.26	-0.713	-0.638	-1.22	-2.41	-1.99	-2.87	-0.748 (inactive)	-0.103	-0.339	-0.233 (inactive)
COC(=O)[C@@]1(Cc2ccccc2)[C@H]2c3cc(C(=O)N(C)C)n(Cc4ccccn4)c3C[C@H]2CN1C(=O)c1ccccc1	-1.59 (inactive)	0.378	1.32 (inactive)	0.458 (inactive)	0.365 (inactive)	0.544 (inactive)	-0.733	0.048 (inactive)	-1.87 (inactive)	-2.08	-1.43	-0.125	-0.468	-1	-1.71	0.428	-0.698 (inactive)	0.00235	-0.135	-0.712 (inactive)
Cc1ccc(S[C@]2(C(=O)NCC(C)C)CC(=O)N(C3CCCCC3)[C@@H]2c2ccc(CO)cc2I)cc1	0.256 (inactive)	0.568	4.6 (inactive)	0.61 (inactive)	0.796 (inactive)	0.597 (inactive)	0.212	1.54 (inactive)	-1.02 (inactive)	-2.07	-0.62	-0.395	-0.885	-3.28	-3.46	0.752	0.49 (inactive)	-0.947	0.0655	1.3 (inactive)
COc1ccc([Si](C)(C)[C@@H]2[C@@H](CCO)O[C@]3(C(=O)N(Cc4cccc(N5C(=O)COc6ccccc65)c4)c4ccccc43)[C@H]2C)cc1	0.111 (inactive)	0.139	3.9 (inactive)	3.53 (inactive)	0.797 (inactive)	2.26 (inactive)	0.373	0.416 (inactive)	1.36 (inactive)	1.49	-2.03	0.574	-4.17	-2.95	-4.16	-0.527	0.351 (inactive)	-1.09	-1.7	-2.6 (inactive)

Source: PubChem BioAssay
